Assay outcomes from PubChem.
This is a sample that favours compounds with a hit; in the whole collection about 4.1% have one here.
hgDAF12 agonist – agonists of H. glycines DAF-12 nuclear receptor; actives 1.8% (n = 370,000); AID 687014; activation, % at 6.8 µM; HEK293 GAL4-hgDAF12 UAS-luciferase reporter, agonist luminescence; normalized to butyrate control;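 active means activation above a cutoff set at the mean of all screened compounds plus 3 SD, cut at about 10% in these data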
ssDAF12 agonist – S. stercoralis DAF-12 activation, primary screen; activation, % at 6.8 µM; HEK293 ssDAF-12/GRIP1 lit1-tk-luc reporter, luminescence; % of 3 µM dafachronic acid response; AID 652126; actives 1% (n = 370,000);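 active means activation above the mean over all tested compounds plus 3 SD, cut at about 0.9% in these data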
DAX1 inh-1 – blocks DAX1 repression of SF-1 activated StAR promoter | actives 1.1% (n = 370,000) | inhibition, % at 6.8 µM | HEK293T StAR-luciferase reporter, SF-1/DAX-1 repression relief | AID 652010;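 active means inhibition above the mean over all tested compounds plus 3 SD, cut at about 3.6% in these data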;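 further: higher inhibition means more luminescence from relief of DAX-1 repression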
hcDAF12 agonist – activates DAF-12 receptor from parasite H. contortus; HEK293 hcDAF-12 lit1-tk-luc reporter, luminescence; 0% DMSO, 100% Δ7-dafachronic acid; activation, % at 6.8 µM; actives 1.4% (n = 370,000); AID 652067;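 active means activation above the mean of all tested compounds plus 3 SD, cut at about 5.5% in these data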
DAX1 inh-2 – inhibits human nuclear receptor DAX1 | P51843 | inhibition, % at 6.75 µM | HEK293 Gal4-DAX1 luciferase reporter, luminescence | actives 0.99% (n = 340,000);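 active means inhibition above the mean over all tested compounds plus 3 SD, cut at about 4.2% in these data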;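 further: inhibition shows as a rise in luminescence from relieved DAX1 repression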
DAX1 inh confirm – NR0B1 (human) inhibition, confirmation; shares compounds with DAX1 inh-1; HEK293T StAR-promoter luciferase reporter, SF-1/DAX-1 repression; inhibition, % at 6.8 µM; AID 652134; actives 87% (n = 2,400);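 active means inhibition above the average of every tested compound plus 3 SD, cut at about 3.8% in these data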;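 further: active compounds raise luminescence by relieving repression of the StAR reporter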
SF1 mutant ctr – nonselective inhibitor or artifact in SF-1 mutant DAX1 counter-screen; shares compounds with DAX1 inh-1; HEK293 StAR-luciferase, SF-1 AF2 mutant, luminescence; inhibition, % at 6.8 µM; actives 78% (n = 2,400); AID 652136;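 active means inhibition above the mean of all tested compounds plus 3 SD, cut at about 3% in these data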
LXR ag – LXR-beta agonism as hcDAF-12 counter-screen; HEK293 Gal4-LXR tk-luc reporter, luminescence, 24 h; normalized: DMSO 0%, positive control 100%; 3,400 tested, under 10 active; shares compounds with hcDAF12 agonist; activation, % at 6.8 µM;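 active means mean percent activation of the reporter above a cutoff set as the average over tested compounds plus their standard deviation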
Target sequence (P55055 whole entry, looked up, the tested form may be a part): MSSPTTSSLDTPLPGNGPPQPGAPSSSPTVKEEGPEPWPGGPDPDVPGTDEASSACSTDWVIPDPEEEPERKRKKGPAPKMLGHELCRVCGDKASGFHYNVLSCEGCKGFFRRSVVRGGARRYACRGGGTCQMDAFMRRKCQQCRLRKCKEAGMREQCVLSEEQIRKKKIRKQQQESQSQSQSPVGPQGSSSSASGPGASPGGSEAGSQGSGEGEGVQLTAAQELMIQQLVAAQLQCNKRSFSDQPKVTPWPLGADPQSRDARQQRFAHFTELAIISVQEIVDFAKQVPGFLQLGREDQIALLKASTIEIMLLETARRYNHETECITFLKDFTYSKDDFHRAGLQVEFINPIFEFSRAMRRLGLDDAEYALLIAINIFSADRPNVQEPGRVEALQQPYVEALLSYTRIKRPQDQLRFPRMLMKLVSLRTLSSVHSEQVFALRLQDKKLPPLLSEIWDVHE
hcDAF12 conf – hcDAF-12 agonism, confirmation assay; shares compounds with hcDAF12 agonist; HEK293 hcDAF-12 lit1-tk-luc reporter, luminescence; % of Δ7-dafachronic acid response; activation, % at 6.8 µM; actives 61% (n = 3,400); AID 743032;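 active means mean activation across triplicate tests above the threshold derived from the earlier primary screen, cut at about 5.5% in these data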
hgDAF12 ag – hgDAF-12 agonism, confirmation assay | shares compounds with hgDAF12 agonist | HEK293 GAL4-hgDAF12 luciferase reporter, agonist mode; percent of butyrate response | activation, % at 6.8 µM | actives 80% (n = 3,300);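 active means mean activation over triplicate wells above the hit cutoff derived from the earlier primary screen, cut at about 11% in these data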
LXRb DAF12 ctr – counter-screen for DAF-12 agonists: agonists of human LXR-beta; AID 743051; shares compounds with hgDAF12 agonist; 3,300 tested, under 10 active; HEK293 Gal4-LXR luciferase reporter, 24 h; activation, % at 6.8 µM;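 active means mean activation of the triplicate above a set limit carried over from the primary screen, none filed active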
Hits are given with their value; i = inactive; nt = no result shown; ! = a repeat was not active.

SMILES	hgDAF12 agonist	ssDAF12 agonist	DAX1 inh-1	hcDAF12 agonist	DAX1 inh-2	LXR ag	hcDAF12 conf	others
COC(=O)C1=C(c2c(C)noc2C)C[C@@H]2CC[C@H]1N2C(=O)N1CCC(O)(c2ccc(Cl)cc2)CC1	i	i	i	i	i	nt	nt
COc1ccccc1N1CCN(Cc2ccccc2)CC1	i	i	i	i	i	nt	nt
CS(=O)(=O)c1ccc(C2=C(CNC(=O)c3cccs3)[C@H]3CC[C@@H](C2)N3Cc2ccco2)cc1	i	i	i	i	i	nt	nt
Cc1ccc(-c2nn(Cc3ccccc3)cc2C=O)cc1	i	i	i	9.4	i	i	i
CCOP(=O)(OCC)C1(O)C(=O)Nc2ccccc21 (stereo unspecified)	i	i	i	7.1	i	i	i
O=C(NCCN1CCC2(CC1)C(=O)NCN2c1ccccc1)c1ccc(F)cc1	i	i	i	i	nt	nt	nt
CCC(N)Cc1c[nH]c2ccccc12 (stereo unspecified)	i	i	i	7.2	i	i	i
Cc1ccc2c(c1)NP(=S)(Oc1ccccc1)N2 (stereo unspecified)	12	1.0	8.0	7.5	4.5	i	i	DAX1 inh confirm=6.5;SF1 mutant ctr=2.9
O=C1c2ccccc2-c2cc3ccccc3cc21	i	i	i	6.6	i	i	7.1
O=C(NCCN1CCC2(CC1)C(=O)NCN2c1ccccc1)c1ccccc1F	i	i	i	i	nt	nt	nt
N=C1c2ccccc2CN1CC(=O)c1ccccc1	20	2.6	7.0	23	i	i	7.3	DAX1 inh confirm=11;SF1 mutant ctr=7.2;hgDAF12 ag=24;LXRb DAF12 ctr=i
CCCC(=O)N1c2ccc(Cl)cc2C(c2ccccc2)=NCC1C(=O)NC(C)(C)C (stereo unspecified)	i	i	i	i	nt	nt	nt
c1ccc2c(CN3CCOCC3)c[nH]c2c1	i	i	i	7.0	i	i	i
CC(C)S(=O)(=O)N1Cc2ccc(Br)cc2-n2nncc2C1	i	i	i	i	nt	nt	nt
Cc1c(P(=S)(c2ccccc2)c2ccccc2)c2ccccc2n1C	i	i	nt	i	nt	nt	nt
Cc1c(NP(=O)(C(C)(C)C)C(C)(C)C)c(=O)n(-c2ccccc2)n1C	i	i	i	i	i	nt	nt
O=C(c1cc2cc(Br)ccc2[nH]1)N1CCC2(CC1)OCCO2	i	i	i	7.6	i	i	i
CC(=O)N1Cc2cnnn2-c2ccccc2C1(C#N)Cc1ccccc1 (stereo unspecified)	i	i	i	i	i	nt	nt
O=c1[nH]c(=O)n(CC2CCCO2)c(O)c1/C=C1\C=Nc2ccccc21 (stereo unspecified)	i	i	i	6.1	5.4!	i	i
Cc1ccc(N2C(=O)NC(=O)/C(=C/c3ccc(OC(=O)c4cccs4)cc3)C2=O)cc1	i	i	i	i	i	nt	nt
O=C1NCN(c2ccccc2)C12CCN(C(c1nnnn1C1CCCC1)C1CC1)CC2 (stereo unspecified)	i	i	i	i	nt	nt	nt
CN1c2ccc(Br)cc2[C@@H]2NCC[C@@H]2[C@@H]1CO	i	i	i	i	nt	nt	nt
Nc1ccccc1C(=O)OCCOc1ccccc1	11	i	4.3	9.3	i	i	7.5
CN1C2CCC1C(C(=O)Oc1ccccc1)C(c1ccc(Cl)cc1)C2 (stereo unspecified)	i	i	i	i	nt	nt	nt
CC(=O)n1cc(C=C2C(=O)NC(=O)NC2=O)c2ccccc21	i	i	i	9.8	i	i	i
CNC(=O)Oc1ccc(-c2cn3cc(Cl)ccc3n2)cc1	14	1.6	6.1	6.4	i	nt	nt	DAX1 inh confirm=9.8;SF1 mutant ctr=3.5;hgDAF12 ag=21;LXRb DAF12 ctr=i
